This is a sample that favours compounds with a hit; in the whole collection about 2.6% have one here.
APOBEC3A inh – human APOBEC3A DNA deaminase inhibition. P31941. recombinant A3A, FAM/TAMRA ssDNA deamination fluorescence. inhibition, % at 20 µM. actives 0.41% (n = 330,000);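 active = at least 40% inhibition at 20 µM here, with at most 30% in a related deaminase screen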;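 note: plate controls were A3A with DMSO for no effect and wells lacking A3A enzyme for full effect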
Target sequence (P31941 whole entry, looked up): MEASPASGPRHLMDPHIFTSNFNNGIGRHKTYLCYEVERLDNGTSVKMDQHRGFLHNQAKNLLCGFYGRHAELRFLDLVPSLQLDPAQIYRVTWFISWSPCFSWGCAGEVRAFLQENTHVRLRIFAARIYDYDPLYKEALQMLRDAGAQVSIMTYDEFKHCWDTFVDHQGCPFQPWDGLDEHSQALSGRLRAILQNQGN
PABP1 MLLE inh – blocks PAM2 peptide binding to the PABP1 MLLE domain. inhibition, % at 20 µM. GST-MLLE / FITC-PAM2 fluorescence polarization. actives 0.36% (n = 360,000); in the data active = inhibition above about 35%, passing the limit was not always enough;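 note: plate controls were DMSO wells with GST-MLLE for no effect and wells lacking GST-MLLE protein for full effect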
APOBEC3G inh – APOBEC3G (human) deaminase inhibition; Q9HC16; recombinant A3G, ssDNA deamination FAM/TAMRA fluorescence; inhibition, % at 20 µM; actives 0.28% (n = 330,000); AID 493012;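 active = inhibition of at least 40% at 20 µM, with no more than 30% in the related APOBEC3A deaminase screen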;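 note: plate controls were DMSO wells with A3G for no effect and wells lacking A3G enzyme for full effect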
PHOSPHO1 inh – PHOSPHO1 (human) inhibition. AID 1565. recombinant PHOSPHO1, absorbance phosphatase assay. Q8TCT1. inhibition, % at 13.3 µM. actives 1.1% (n = 290,000); in the data active = inhibition above about 60%
eIF4H FP inh – inhibitors of RNA binding by human eIF4H; AID 2012; actives 0.94% (n = 290,000); eIF4H fluorescence polarization binding assay; inhibition, % at 35 µM;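 note: calls also rest on retests at 20 µM and on dose response follow-up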
PABP polyA inh – blocks human PABP binding to poly(A) RNA | fluorescence polarization | actives 1% (n = 290,000) | calls only at 35 µM;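 note: calls also rest on retests at 20 µM and on dose response follow-up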
The depositor's hits bear a star; i = inactive; ? = inconclusive; / = not tested or not shown; + = active, no number. Unless noted, the rule behind the calls is not given here.

SMILES	APOBEC3A inh	PABP1 MLLE inh	APOBEC3G inh	PHOSPHO1 inh	eIF4H FP inh	PABP polyA inh
Cc1cc2cc(CNC(=O)c3ccc(S(=O)(=O)N4CCOCC4)cc3)ccc2n1C	-5.6	46.8*	-7.5	-10.0	18.2	i
O=C(CSc1nn(-c2ccc(F)cc2)c(=S)s1)NC(=O)NCc1ccco1	11.6	-46.7	11.2	83.1*	33.6	i
O=C(CSc1ccccn1)N/N=C/c1cc([N+](=O)[O-])ccc1O	3.3	-2.7	-2.8	25.1	12.2	i
Cn1cc(/C=C(\C#N)C(=O)Nc2ncc(Cc3ccc(Cl)cc3)s2)c2ccccc21	2.3	12.2	-2.5	-18.4	62.9*	+
CCNC(=S)NC(=NCc1cccnc1)Nc1nc(C)cc(C)n1	-4.9	64.7*	-2.3	8.3	15.6	i
COc1ccc(Cn2nnnc2CN(Cc2cc3ccc(C)cc3[nH]c2=O)C2CCCC2)cc1	-4.1	-10.8	0.4	-27.7	-13.6	i
NC(=O)C1CC(=O)N(c2ccc(OCc3ccc(F)cc3)cc2)C1 (stereo unspecified)	-3.2	-2.3	-8.6	/	3.5	i
CN(C)c1ccc(C(=S)N2CCCCCC2)cc1	-1.5	-7.9	-6.8	39.7	-14.8	i
COc1cnn(-c2ccc(C)cc2)c(=O)c1SCc1ccccc1	-3.0	11.8	-4.3	80.7*	-18.7	i
O=C(Nc1ccc(F)cc1)N1CCc2ccccc2C1	0.1	-14.9	-2.4	35.3	-1.4	i
O=C(Nc1ccnn1C1CCN(Cc2cccc(O)c2)CC1)C1CCCC1	-1.6	13.6	-8.2	26.3	-5.2	i
C[C@]12C[C@H](O)[C@@H]3c4ccc(O)cc4CCC3[C@@H]1CCC2=O (stereo partly specified)	0.3	9.1	-0.8	37.0	6.0	i
CCN(CC)C(=O)C1=C(C)N(CCCN2CCCC2=O)C(=O)C(CC(=O)NC(c2ccccc2)c2ccccc2)C1 (stereo unspecified)	/	18.8	/	/	/	/
COc1ccc(OC)c(N2Cc3cc(C)c(C)cc3C2)c1	0.0	-21.8	2.2	0.1	105.2*	i
Nc1ccccc1SC(CC(=O)c1ccccc1)c1ccccc1 (stereo unspecified)	/	38.9	/	/	/	/
COc1ccc(C(CNC(=O)c2ccc(Cl)c(NC(=O)c3cccs3)c2)N2CCCC2)cc1 (stereo unspecified)	-1.9	2.2	-7.8	/	/	/
COc1cc(NC(=O)c2ccc(Cl)cc2)c(Cl)cc1NC(=O)c1cccnc1	-0.7	4.0	-4.8	62.8*	0.0	i
Cc1ccc(S(=O)(=O)N2CCOCC2)cc1C(=O)N1CCN(S(=O)(=O)c2cccs2)CC1	5.0	-5.3	3.4	-12.1	-8.3	i
O=C(CCn1c(=O)oc2ccccc21)Nc1cccc([N+](=O)[O-])c1	-1.9	-10.6	-2.2	31.8	-5.0	i
O=C(CSc1cn[nH]n1)Nc1ccc(O)c(C(=O)O)c1	2.3	38.3*	-9.1	18.7	7.6	i
O=c1c2ccccc2sn1-c1cccc(Cl)c1	/	21.7	/	/	/	/
CCc1ccccc1NS(=O)(=O)c1ccc2c(c1)NC(=O)CC(=O)N2	1.6	-4.3	2.1	-1.1	+	+
Cc1cc2nnc(SC3CCOC3=O)n2c2ccccc12 (stereo unspecified)	1.3	-63.0	6.0	74.0*	9.7	i
CC1CN(c2oc(-c3ccco3)nc2S(=O)(=O)c2ccccc2)CC(C)O1 (stereo unspecified)	-6.4	5.2	-3.1	75.8*	0.3	i
Cc1ccc(S(=O)(=O)CCC(=O)NC2CCCCC2)cc1	12.5	-53.0	-5.9	/	/	/
SMILES	APOBEC3A inh	PABP1 MLLE inh	APOBEC3G inh	PHOSPHO1 inh	eIF4H FP inh	PABP polyA inh
CC12CCC(=O)N1C(C(=O)Nc1ccc(Cl)c(S(=O)(=O)N3CCCCC3)c1)CS2 (stereo unspecified)	1.6	-2.9	-6.9	/	/	/
O=C(CN1CCN(Cc2ccccc2)CC1)N/N=C\C=C/c1ccco1	2.1	-8.8	6.1	11.9	?	+
CN1CCc2cccc3c2[C@@H]1Cc1ccc(O)c(O)c1-3	-0.3	45.7*	38.8	3.5	25.5	i
COc1cc(NC(=O)c2ccccc2)c(OC)cc1NC(=O)Cc1cccs1	32.7	-20.0	17.0	26.2	57.5*	i
Cc1cccc(NC(=O)CSc2nnc(-c3ccco3)c(-c3ccco3)n2)c1	36.4	28.5	16.1	32.4	89.4	+
CC1=NN(C(N)=S)C(=O)C1N=Nc1ccccc1C(=O)O (stereo unspecified)	2.1	7.5	-4.6	61.5*	3.1	i
C=C(C)CN(CC)c1nc(N)c2c(N)nc3c(c2c1C#N)CC(=O)N3C12CC3CC(CC(C3)C1)C2	2.1	-14.2	1.9	13.0	75.5*	+

Screening data deposited in PubChem by Sanford-Burnham Center for Chemical Genomics.
